Test results: PMC5540273 (PLoS ONE, 2017)

Tested on: PIK3CB
Conditions: concentration: 1 μM, replicates: in singlicate; n = 1
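Also: KINOMEscan kinase panel screen.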

Compound	%Inh [%]
Cl.Cl.NCC(NCc1ccc(-c2ccnc3[nH]ccc23)s1)c1ccccc1 (centres unmarked) [GSK1321565]	19
CC(=O)N1CCN(c2ccc(Nc3nccc(-c4sc(C(C)C)nc4-c4cccc(NS(=O)(=O)c5cccc(Cl)c5)c4)n3)cn2)CC1 [GSK1660437]	13
COc1ccc(Nc2nccc(N3CCC(NC(=O)Nc4cccc(OC)c4)C3)n2)cc1 (centres unmarked) [GSK1379742]	0
Cl.Cl.NCC(NC(=O)c1cc(-c2ccccc2)c(-c2ccnc3[nH]ccc23)s1)c1ccccc1 (centres unmarked) [GSK1321561]	0
O=C(Nc1n[nH]c2cc(-c3ccoc3)ccc12)C1CC1 [SB-738481]	13
Cl.c1ccc(-c2ccc3c(Nc4ccc5[nH]ccc5c4)ccnc3c2)nc1 [GW440138]	37
COc1cc(Nc2nccc(-c3c(-c4cccc(NC(=O)c5c(F)cccc5F)c4)nn4ncccc34)n2)cc(OC)c1OC [GSK327238]	3
CCCCc1nn2ncccc2c1-c1ccnc(Nc2ccc(N3CCN(C)CC3)cc2)n1 [GW684941]	0
Nc1ncc(-c2ccc3nccc(-c4ccncc4)c3c2)cc1S(=O)(=O)N1CCOCC1 [GSK1627798]	77
Cc1ccc(S(=O)(=O)Nc2ccc(Nc3nccc(Nc4cccc5[nH]ncc45)n3)cc2)cc1 [GSK581271]	0
COc1ccc(Nc2nccc(NCCNC(=O)c3cc4ccccc4s3)n2)cc1 [GSK1379896]	32
NCCCC(NC(=O)c1cc(Br)c(-c2ccnc3[nH]ccc23)s1)c1ccccc1.O=C(O)C(F)(F)F.O=C(O)C(F)(F)F (centres unmarked) [GSK1287544]	100
CC(C)c1nc(-c2cccc(NS(=O)(=O)c3c(F)cccc3F)c2F)c(-c2ccnc(Nc3ccc(N4CCOCC4)nc3)n2)s1 [GSK2008607]	0
O=C(NC1CCN(c2ccnc(Nc3ccc(F)cc3)n2)C1)c1cc2ccccc2s1 (centres unmarked) [GSK1379716]	0
Nc1ncc(-c2cccnc2)c2scc(-c3ccc4c(c3)CCN4C(=O)Cc3ccccc3)c12 [GSK683281]	0
CC(C)(C)c1ccc2nccc(Nc3cccc(O)c3)c2c1 [GW856795]	0
COc1cccc(C2=C(Nc3ccc(Cl)c(C(=O)O)c3)C(=O)NC2=O)c1 [SB-390769]	93.3
Cc1ccc(F)c(C(=O)Nc2cccc(-c3nn4ccccc4c3-c3ccnc(Nc4cccc(F)c4)n3)c2)c1F [GSK361061]	0
O=C(Nc1n[nH]c2nc(-c3ccc(O)cc3)ccc12)C1CC1 [SB-710363]	0
c1ccc(-c2n[nH]cc2Nc2ccnc3ccccc23)nc1 [GW694077]	0
CCn1c(-c2nonc2N)nc2c(C#CC(C)(C)O)ncc(OCCCCN)c21.O=C(O)C(F)(F)F.O=C(O)C(F)(F)F [GSK507274]	0
O=C(Nc1cccc(-c2nn3ccccc3c2-c2ccnc(Nc3cccc(C(F)(F)F)c3)n2)c1)c1c(F)cccc1F [GSK292658]	0
Nc1n[nH]c2cnc(-c3ccccc3)cc12 [SB-642124]	0
CN(c1ccc(NC(=O)Nc2cc(C(F)(F)F)ccc2F)cc1)c1ccnc(Nc2ccc(S(N)(=O)=O)cc2)n1 [GW809893]	0
Clc1ccc(-c2nn3ncccc3c2-c2ccnc(Nc3ccc4c(c3)OCCO4)n2)cc1 [GW829116]	0
Cn1cc(-c2[nH]c3cc(NC(=O)[C@H](N)C4CCCCC4)cc4c3c2C=NNC4=O)cn1	9
